Screening results from PubChem.
HT1080 IDH1KD tx: HT-1080 IDH1 knockdown cell toxicity (counter line); HT-1080 IDH1 knockdown viability, ATP luminescence, 48 h; Potency, µM (titrated, usually from 46.1 µM), without a hit: at the highest dose activity, negative = toxicity, hits mostly cytotoxic; 360,000 tested, 2% active; AID 686971;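 further: 0% = DMSO wells and -100% = cell-free medium wells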
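IDH1KD HT-1080 cells, 750/well, RPMI + 5% FBS; compound pinned after 2 h settling; 48 h, 37 °C; CellTiter-Glo luminescence; % activity normalised to DMSO and no-cell wells; curves fitted, classed by r2 and efficacy.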
HT1080NT lethal: kills 2HG-producing HT-1080-NT fibrosarcoma cells; HT-1080-NT fibrosarcoma viability, CellTiter-Glo ATP luminescence, 48 h; Potency, µM (highest dose often 46.1 µM), for the others: top-dose activity, negative = less viability, most hits filed as cytotoxic; 360,000 tested, 1.6% active;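 further: NT is the 2HG producing partner of a matched IDH1 knockdown line; 0% = DMSO-treated cells and -100% = media-only wells without cells; nearly all actives have a fitted effect of over 55% in size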
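A 48-hour cytotoxicity screen used HT-1080-NT cells plated 2 hours before compound delivery. ATP-based CellTiter-Glo luminescence measured viability, normalized to DMSO and no-cell controls.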
KB-3-1 cytotox: KB-3-1 parental cell cytotoxicity | 400,000 tested, 1.4% active | KB-3-1 viability, CellTiter-Glo ATP luminescence, 72 h | Potency, µM (titrated, usually from 46.1 µM), usual class: cytotoxic; further: on the % scale 0 is the no-effect control and ±100 the full control effect; nearly all actives have a fitted effect of over 60% in size
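Multi-concentration cytotoxicity screen in KB-3-1 cells grown in DMEM lacking phenol red with 10% FBS. After 72 h at 37 °C with compound, ATP-dependent luminescence was recorded.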
KB-V1 MDR tox: kills drug-selected multidrug resistant KB-V1 cells | KB-V1 MDR cells viability, CellTiter-Glo, 72 h | Potency, µM (series often up to 46.1 µM), hits mostly cytotoxic | 400,000 tested, 3.4% active; further: on the % scale 0 is the no-effect control and ±100 the full control effect; nearly all actives have a fitted effect of over 60% in size
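Cells of the MDR subline KB-V1 are plated, dosed with compound at multiple concentrations, and incubated 72 h at 37 degrees C; CellTiter-Glo is then added and luminescence read after 10 min.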
MCF10A rereplic: DNA re-replication induction in MCF 10a cells; MCF 10A DNA re-replication, Hoechst nuclear intensity, 48 h; 350,000 tested, 2.9% active; AID 624296; Potency, µM (titrated, usually from 46.1 µM), for the others: at the highest dose activity, positive = re-replication, actives largely listed as activators; further: % of control where 0% means no effect; nearly all actives have a fitted effect of over 50% in size
SW480 rerep: induces DNA re-replication in SW480 colon adenocarcinoma cells. SW480 DNA re-replication, Hoechst DNA content imaging, 48 h. Potency, µM (titrated, usually from 46.1 µM), inactives show at the top dose re-replication activation, actives largely listed as activators. 340,000 tested, 1.8% active. AID 624297; further: % of control where 0% means no effect; nearly all actives have a fitted effect of over 55% in size
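Cells (250 per well) received 23 nL compound or DMSO by pin tool and were kept 48 hr at 37 C, 5% CO2. Nuclei were then stained with Hoechst for 40 min and scanned for DNA content.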
* = called active by the depositor; i = inactive; ? = inconclusive; · = no result shown; [ ] = dose if it differs, or a comment. Most compounds without a hit are left out; they make up all but 7.9% or so of the library. The call rests on the fitted dose curve; in most records, active means well fitted curve in the direction sought with a large enough effect; inconclusive means small, poorly fitted or top-dose-only effect, or another doubt; inactive means no such curve, though single readings can be large; an effect the other way counts as inactive or inconclusive. Potency means the concentration at half of the fitted maximal effect.

SMILES	HT1080 IDH1KD tx	HT1080NT lethal	KB-3-1 cytotox	KB-V1 MDR tox	MCF10A rereplic	SW480 rerep
COc1ccc(C(=O)CC(Nc2ccc([N+](=O)[O-])cc2)c2ccc(Cl)cc2)cc1 (stereo not given)	10µM*	?	i	6.5µM*	13%	?
CC(C)(C)c1ccc(NC(=O)N2CCCN(c3c(Cl)cncc3Cl)CC2)cc1	-14%	?	i	i	7.3µM*	?
CCOc1ccc(S(=O)(=O)NC(C)C(=O)NCc2cccnc2)cc1 (stereo not given)	-1%	-1%	i	i	-2%	-23%
COc1ccc(Cl)cc1NC(=O)CN1C(=O)NC(Cc2c[nH]c3ccccc23)C1=O (stereo not given)	-5%	-4%	?	21µM*	4%	12%
Cc1csc(=O)n1CCC(=O)OCC(=O)N(C)c1c(N)n(Cc2ccccc2)c(=O)[nH]c1=O	23%	16%	i	i	·	·
CCCCCOc1ccc(C(=O)NCC2(c3ccccc3)CCOCC2)cc1	?	-5%	i	23µM*	22%	3%
COc1ccc(-c2ccc(C#N)c(SCC(=O)Nc3sc4c(c3C#N)CCC4)n2)cc1OC	6%	2%	?	?	2.9µM*	2.1µM*
Cc1[nH]c2ccccc2c1/C=C/c1ccnc2ccccc12	·	·	8.2µM*	7.3µM*	·	·
Cc1c(C(=O)Nc2ccc3oc(-c4cccnc4)nc3c2)oc2ccccc12	?	?	i	?	?	21µM*
CC(NC(=O)CCSCCC(=O)NC(C)c1ccccc1)c1ccccc1 (stereo not given)	?	7%	i	16µM*	15%	-2%
CCN(C1CCCCC1)S(=O)(=O)c1ccc(S(=O)(=O)NCCc2ccncc2)cc1	-6%	1%	i	21µM*	?	11%
Cc1ccccc1OC1C(=O)N(Cc2ccc3c(c2)OCO3)C1c1sccc1C (stereo not given)	13µM*	?	i	i	?	1%
CCOC(=O)Cc1csc(NC(=O)COc2ccccc2)n1	-6%	10µM*	i	i	11%	7%
CCc1ccc(C(=O)Nc2nc3ccccc3[nH]2)cc1	?	?	?	i	5%	?
C=CCOc1ccccc1CN1CCC(n2nccc2NC(=O)c2ccccc2)CC1	-7%	-16%	i	i	-1%	2%
COc1ccc(CC(=O)N2CCc3cc(OC)c(OC)cc3C2COc2ccc(F)cc2)cc1 (stereo not given)	·	·	i	7.3µM*	·	·
O=c1cc(-c2ccccc2)[nH]n1-c1ccccc1	?	?	i	i	?	?
Nc1ncnc2c1ncn2C1OC(CO)C(O)C1N (stereo not given)	0%	9%	i	i	?	?
CCC(=O)N1CCN(c2nc(CC)nc3sc4c(c23)CCCC4)CC1	-15%	-28%	i	?	13%	2%
CN(C)S(=O)(=O)c1cccc(NC(=S)N/N=C/C(c2ccccc2)c2ccccc2)c1	14%	-3%	i	21µM*	6%	0%
CC1(C)CC(=O)c2sc(NC(=O)CCS(=O)(=O)c3ccccc3)nc2C1	-29%	-21%	21µM*	i	23µM*	-2%
CC(=O)c1c(CSc2ccccc2)oc2ccc(O)c(CN(C)C)c12	?	?	i	i	?	13µM*
CN(C)CCCNC(=S)NCC(c1ccc(Cl)cc1Cl)c1c[nH]c2ccccc12 (stereo not given)	16µM*	21µM*	i	i	?	0%
Cc1c(Cl)c(C(=O)NC2C3CC4CC(C3)CC2C4)nn1C (stereo not given)	-19%	9%	i	15µM*	13%	-2%
CC[C@@H]1C(c2cccc(Cl)c2)=NN(c2ccc(Br)cc2)[C@H]1C(=O)N1CCOC1=O	?	?	i	i	1.3µM*	10µM*
SMILES	HT1080 IDH1KD tx	HT1080NT lethal	KB-3-1 cytotox	KB-V1 MDR tox	MCF10A rereplic	SW480 rerep
CCCCCCCCCCCCCCCCOP(=O)([O-])OCC[N+](C)(C)C	·	·	·	·	4%	?
O=C(Nc1cccc(-c2cccc(Cl)c2)c1)C1CCN(Cc2ccc(CO)o2)CC1	16µM*	16µM*	?	i	17%	?
CC(C(=O)Nc1ccc2c(c1)OCO2)N(C)CC(=O)Nc1ccccc1Cl (stereo not given)	5%	-5%[9.24 µM]	i	i	-5%	-58%
Cc1ccc(Oc2nc3c(c(=O)n(Cc4ccccc4F)c(=O)n3C)n2C)cc1	8%	-2%	i	12µM*	2%	-7%
O=C(Nc1ccc2c(c1)OCO2)C1CCN(S(=O)(=O)c2ccc3c(c2)OCCO3)CC1	-8%	-11%	i	?	4%	29%
CC(=O)Nc1cccc(OCC(=O)NC(C)c2ccc3ccccc3c2)c1 (stereo not given)	0%	-8%	i	?	22%	-2%
CC/C(=N\NC(=O)c1c(-c2ccccc2)noc1C)c1ccc(C)o1	16%	7%	i	13µM*	17%	2%
O=C(CSc1ncn[nH]1)Nc1ccccc1Sc1ccccc1	?	-4%	i	15µM*	20%	0%
CCc1ccc(C(=O)Cn2ncc(Cl)c(Cl)c2=O)cc1	?	15µM*	7.3µM*	?	5.8µM*	7.3µM*
COC(=O)c1ccccc1NC(=O)Nc1ncccc1C	5%	0%	i	i	2%	21µM*
CCN(c1ccccc1)c1nc2nonc2nc1NCCO	4%	4%	i	i	0%	-6%
CCN(CC)CCCNc1nc2ccccc2c2[nH]c3ccc(OC)cc3c12	21µM*	?	?	16µM*	13%	?
CCCCCCN1C=CC(=C/C=C(\C#N)C(=O)OCC)C=C1	3%	-8%	i	8.2µM*	6%	-3%
CC(=O)c1cccc(NC(=O)C(C)OC(=O)CCN=C2NS(=O)(=O)c3ccccc32)c1 (stereo not given)	0%	-9%	i	i	-1%	-13%
COc1cccc(CNc2nc3cc(-c4cccc(Cl)c4)sc3c(=O)n2C)c1	5%	-3%	i	i	·	·
COc1ccc(CC(=O)N2CCc3cc(OC)c(OC)cc3C2COc2ccc(F)cc2)cc1OC (stereo not given)	·	·	i	i	·	·
CC(=O)c1sc2c(c1C)c(=O)n(-c1ccc(Cl)cc1)c(=O)n2Cc1ccc(Cl)cc1	·	·	i	?	·	·
COc1cccc(/C=C2\SC(=S)N(CCCC(=O)N3CCCCC3CCO)C2=O)c1 (stereo not given)	-3%	-8%	i	i	?	3%
CCc1nnc(NC(=O)/C=C/c2ccco2)s1	20%	21%	i	i	-2%	-11%
